{"source": "ChEMBL document CHEMBL3988442", "about": "“University of Dundee, Small-Polar-MMV Screening Library” (2021)", "note": "Among all 48,000 compounds or so, about 13,000 (27%) showed an effect of 50% or more. This is one part of the list."}
{"tested_on": "Wolbachia pipientis", "experiment": "Anti-Wolbachia Cell-Based Screen", "assay_type": "functional", "parameters": "scale not given: in the data most compounds retested in dose-response had high values", "details": "5 µM", "units": {"Percent Effect": "%"}}
{"compound": "CC(C)CC(O)C1CCN(C(=O)c2ccc(C(F)(F)F)nc2O)CC1", "note": "(stereo not drawn)", "Percent Effect": -33.24}
{"compound": "C[C@@H]1CN(Cc2cc(C3CCCCC3)no2)CC[C@]1(C)O", "Percent Effect": 4.197}
{"compound": "COc1ccc(C(=O)N2C[C@@H](CN3CCOCC3)[C@@H](CO)C2)c(C)c1", "Percent Effect": -1.833}
{"compound": "CCN(CC)c1nc(O)cc(C(C)n2ncc3ccccc3c2=O)n1", "note": "(stereo not drawn)", "Percent Effect": 150.9}
{"compound": "CCn1[nH]c(C)c2c(C(F)(F)C(F)(F)F)cc(=O)nc1-2", "Percent Effect": -26.97}
{"compound": "Cc1n[nH]c(C)c1CNC(=O)NC1CCCN(c2ccccc2F)C1", "note": "(stereo not drawn)", "Percent Effect": -5.16}
{"compound": "Cn1c(Cn2ccnc2)nnc1C1CCCN(C2CCCCC2)C1", "note": "(stereo not drawn)", "Percent Effect": -3.14}
{"compound": "O=C(O)C(F)(F)F.O=C(c1ccc2ccc(N3CCN(CC4CC4)CC3)n2c1)N1CCCO1", "Percent Effect": -6.167}
{"compound": "c1cc(-c2n[nH]cc2-c2ccnc(N3CCCCCC3)n2)ccn1", "Percent Effect": 91.97}
{"compound": "Nc1cccc(-c2cccc3ccnn23)n1", "Percent Effect": 9.414}
{"compound": "N#CCCCS(=O)(=O)N1CCC(CSc2ccccc2)C1", "note": "(stereo not drawn)", "Percent Effect": -3.001}
{"compound": "Cc1cccc(C(=O)NCCNCC2CNc3ccnn3C2)c1", "note": "(stereo not drawn)", "Percent Effect": -9.397}
{"compound": "O=C(c1ccco1)N1CCC(n2nc(-c3cccs3)ccc2=O)CC1", "Percent Effect": 64.54}
{"compound": "CC(Cn1cccn1)NC(=O)NCCCN1CCCCCC1=O", "note": "(stereo not drawn)", "Percent Effect": -6.235}
{"compound": "COCCCNC(=O)C1CCN(CC2(O)CCC(C)CC2)CC1", "note": "(stereo not drawn)", "Percent Effect": -1.754}
{"compound": "O=C(c1cccnc1)N1CCCC1c1nc(O)cc(-c2ccccn2)n1", "note": "(stereo not drawn)", "Percent Effect": 120.2}
{"compound": "COc1ccccc1C(=O)NCc1n[nH]c(C)n1", "Percent Effect": 3.11}
{"compound": "O=C(NCCc1nncn1C1CC1)C1(c2ccccc2)CCC1", "Percent Effect": -10.81}
{"compound": "CCCc1cc(C(=O)N(Cc2cccnc2)Cc2cccnc2)[nH]n1", "Percent Effect": -21.08}
{"compound": "CN1CCc2nc3cc(C(=O)NCc4cccs4)ccc3c(=O)n2CC1", "Percent Effect": 76.54}
{"compound": "CCn1nc(C)c2ccn(CC(=O)NCCN3CCCCC3)c(=O)c21", "Percent Effect": 109.9}
{"compound": "OCCN1CCN(Cc2coc(-c3cccc(Cl)c3)n2)CC1", "Percent Effect": 116.8}
{"compound": "COCCN1CCC2(CC1)CC(Nc1ccc(C)nn1)CO2.O=C(O)C(F)(F)F", "note": "(stereo not drawn)", "Percent Effect": -23.59}
{"compound": "Cc1ccccc1CN1CCC(NCC2CNc3ccnn3C2)CC1", "note": "(stereo not drawn)", "Percent Effect": 8.316}
{"compound": "Cc1csc2c(=O)n(C(C)Cc3cccnc3)cnc12", "note": "(stereo not drawn)", "Percent Effect": 4.44}
{"compound": "Cc1ccccc1CCCN(Cc1ccccn1)S(C)(=O)=O", "Percent Effect": 19.14}
{"compound": "O=C(Nc1cc[nH]n1)c1ccc(COCC(F)(F)F)cc1", "Percent Effect": 87.88}
{"compound": "NC(=O)Cn1ccc(NC(=O)C2(c3ccc(F)cc3)CC2)n1", "Percent Effect": -13.95}
{"compound": "Cc1cc(C)c2nc(CN3CCCC(c4cc[nH]n4)C3)cc(O)c2c1", "note": "(stereo not drawn)", "Percent Effect": 54.67}
{"compound": "Cc1ncsc1C(=O)N(C)CCc1ccncc1", "Percent Effect": -1.181}
{"compound": "Cc1ccc(F)cc1NS(=O)(=O)c1cc2c(c(C(=O)O)c1)OCCO2", "Percent Effect": 117.8}
{"compound": "COc1ccc2c(ccn2CCC(=O)Nc2n[nH]c(C(C)C)n2)c1", "Percent Effect": 80.39}
{"compound": "Cc1nn(C)c(C)c1S(=O)(=O)NCC(C)(O)c1ccc2c(c1)OCO2", "note": "(stereo not drawn)", "Percent Effect": 12.95}
{"compound": "Cc1ccc(-n2nnc(C(=O)NCC(F)(F)F)c2C2CC2)cc1", "Percent Effect": 125.2}
{"compound": "OCC(CO)Nc1cccc(C(F)(F)F)n1", "Percent Effect": -11.08}
{"compound": "CC(C)n1cnc2c1C(C(=O)NCCC#N)N(Cc1ccccc1)CC2.O=C(O)C(F)(F)F", "note": "(stereo not drawn)", "Percent Effect": -22.73}
{"compound": "CN1C(=O)C(c2ccccc2)CC12CCN(CCN)CC2", "note": "(stereo not drawn)", "Percent Effect": -103.7}
{"compound": "Cc1ccoc1C(=O)NC1CCN(Cc2csc3c(F)cccc23)CC1", "Percent Effect": 2.463}
{"compound": "Cc1csc(N(C)C(=O)C(c2c(F)cccc2Cl)N(C)C)n1", "note": "(stereo not drawn)", "Percent Effect": 1.249}
{"compound": "O=C(CC1CCCCC1)NC1CCCc2nc(N3CCOCC3)ncc21", "note": "(stereo not drawn)", "Percent Effect": 100.9}
{"compound": "Cn1ccnc1CN1CCC2(CC(=O)N(c3ccc4c(c3)OCO4)C2)C1.O=C(O)C(F)(F)F", "note": "(stereo not drawn)", "Percent Effect": -22.94}
{"compound": "CC(C)n1ccc(C(=O)N2CCCC(n3cncn3)C2)n1", "note": "(stereo not drawn)", "Percent Effect": 105.9}
{"compound": "COCCC(=O)N1CCC2(CCN(Cc3cccc(F)c3)CC2)C1.O=C(O)C(F)(F)F", "Percent Effect": -14.27}
{"compound": "CC(C)c1n[nH]c(C2CN(C(=O)C3=COCC3)CCO2)n1", "note": "(stereo not drawn)", "Percent Effect": -4.984}
{"compound": "Cn1cc(C(=O)O)c(-c2ccc(F)cc2F)n1", "Percent Effect": -6.689}
{"compound": "CCc1noc(C(C)N2CCN(CCN3CCCC3=O)CC2)n1", "note": "(stereo not drawn)", "Percent Effect": 113.9}
{"compound": "c1ccc(CN2C[C@@H]3CC[C@H](C2)N(Cc2nnc(C4CC4)o2)C3)cc1", "Percent Effect": -6.562}
{"compound": "Cc1ccc(CN2CCc3c(nnn3C)C2COCc2ccccc2)s1.O=C(O)C(F)(F)F", "note": "(stereo not drawn)", "Percent Effect": -9.551}
{"compound": "CC1COc2ccccc2N1C(=O)c1ccnc(-n2cncn2)c1", "note": "(stereo not drawn)", "Percent Effect": -16.23}
{"compound": "Cc1ccc(C(=O)NCCCN(C(C)C)S(C)(=O)=O)c(=O)[nH]1", "Percent Effect": 16.76}
{"compound": "Cc1cc(N2CCCC2Cn2nc(C)cc2C)n2ncnc2n1", "note": "(stereo not drawn)", "Percent Effect": 10.49}
{"compound": "Cc1nc2nc(C)c3c(=O)n(-c4ccn[nH]4)ccc3n2n1", "Percent Effect": 1.096}
{"compound": "Cc1sc(Br)cc1S(=O)(=O)NCCN.Cl", "Percent Effect": -12.99}
{"compound": "CC(Cn1cncn1)Nc1ccc(-c2nccn2C)nn1", "note": "(stereo not drawn)", "Percent Effect": -4.731}
{"compound": "c1cnnc(N2CCCC2CNCc2nc3ccccc3o2)c1", "note": "(stereo not drawn)", "Percent Effect": 8.977}
{"compound": "COC(=O)C1CCN(C(=O)c2cc(Br)ccc2-n2cnnn2)CC1", "Percent Effect": 122.5}
{"compound": "Cc1cc(C)n(CC2CN(CC(=O)Nc3nncs3)CCO2)n1", "note": "(stereo not drawn)", "Percent Effect": -6.247}
{"compound": "COc1cc(F)ccc1N(C)Cc1ccncc1", "Percent Effect": -8.772}
{"compound": "CCCc1n[nH]c(=O)n1Cc1ccccc1F", "Percent Effect": -4.193}
{"compound": "CC(=O)Nc1nc(CN2CCOC(Cn3cncn3)C2)cs1", "note": "(stereo not drawn)", "Percent Effect": 64.84}
{"compound": "Nc1no[n+]([O-])c1C(=O)NCc1cccnc1", "Percent Effect": 115}
{"compound": "COCCOc1ncccc1C(=O)N(C)c1ccc(OC)nc1", "Percent Effect": -5.142}
{"compound": "CSCCC(=O)N1CCN(CC(C)O)CC1", "note": "(stereo not drawn)", "Percent Effect": -18.5}
{"compound": "Cc1cnc(C(=O)N2CC[C@H]3C[C@@H](c4nc(C)cs4)O[C@@H]3C2)cn1", "Percent Effect": -16.87}
{"compound": "NC(=O)c1cccc(OCCC(=O)NC2CCc3c(F)cccc32)c1", "note": "(stereo not drawn)", "Percent Effect": 3.003}
{"compound": "CN(Cc1cccc(-n2cccn2)c1)Cc1cccs1", "Percent Effect": 32.49}
{"compound": "CCN1CC2(CCN(C(=O)C(C)Oc3ccc(F)cc3F)CC2)OC1=O", "note": "(stereo not drawn)", "Percent Effect": -0.4228}
{"compound": "Cc1ccc(CNC(=O)CN(CCC(N)=O)c2ccc(F)cc2)cc1", "Percent Effect": 105.8}
{"compound": "CCOC1CC2(CCN(CCO)CC2)c2ccc(C)cc21", "note": "(stereo not drawn)", "Percent Effect": 12.38}
{"compound": "O=C(CN1CCOC(Cn2cccn2)C1)Nc1nccs1", "note": "(stereo not drawn)", "Percent Effect": -0.2623}
{"compound": "CN(C)C1(CNc2ncc(Br)cn2)CCOCC1", "Percent Effect": 25.75}
{"compound": "CC(C)(C)n1cc(C(=O)N2CCCN(Cc3cccs3)CC2)cn1", "Percent Effect": -3.981}
{"compound": "Cc1noc(C)c1CNC(=O)Nc1ccc(N2CCOC(C)C2)cc1", "note": "(stereo not drawn)", "Percent Effect": 95.8}
{"compound": "Cn1c(=O)cc(C(=O)NC(Cc2ccsc2)c2cccnc2)[nH]c1=O", "note": "(stereo not drawn)", "Percent Effect": 175.1}
{"compound": "CCn1cc(CN2CCCn3nc(CNS(C)(=O)=O)cc3C2)c(C)n1", "Percent Effect": -7.534}
{"compound": "CCOc1ccc(CC(=O)Nc2cnccc2SCCCO)cc1", "Percent Effect": 9.652}
{"compound": "Cc1ccccc1OC1CCN(CC(=O)Nc2c(C)nn(C)c2C)CC1", "Percent Effect": 133}
{"compound": "Cc1ncnc2c1CCN(C(=O)c1ccoc1)CC2", "Percent Effect": -3.432}
{"compound": "O=C(c1ccco1)N1CC[C@@H]2[C@H]1CCC(=O)N2c1ccccc1", "Percent Effect": 9.276}
{"compound": "Cc1cnn(C2CN(CC(=O)NCC3(c4ccccc4)CCC3)C2)c1", "Percent Effect": -4.16}
{"compound": "COc1ncccc1CNC(=O)NC1CCCOc2ccccc21", "note": "(stereo not drawn)", "Percent Effect": 119.2}
{"compound": "CN1C(=O)C(c2cccnc2)CC12CCN(Cc1nccs1)CC2", "note": "(stereo not drawn)", "Percent Effect": 106.4}
{"compound": "CO[C@H]1CN(C(=O)c2cc3ccccc3[nH]2)CC[C@H]1N", "Percent Effect": 117}
{"compound": "Cc1ccc(O[C@@H]2C[C@H]3CN(C(=O)c4cnccn4)CCN3C2)cc1.O=C(O)C(F)(F)F", "Percent Effect": -2.389}
{"compound": "FC(F)Oc1ccc(CNCc2cc(Br)c3c(c2)OCO3)cc1", "Percent Effect": -6.924}
{"compound": "O=C(NCCC1=CCCCC1)C1CCCN(c2ccc3nncn3n2)C1", "note": "(stereo not drawn)", "Percent Effect": 4.301}
{"compound": "CN(C)C(=O)C1CCCN1c1ncnc2ccsc12", "note": "(stereo not drawn)", "Percent Effect": 11.36}
{"compound": "CS(=O)(=O)NC1CCN(Cc2coc(-c3ccc(Cl)cc3)n2)CC1", "Percent Effect": 11.26}
{"compound": "CCOc1ncccc1NC(=O)c1sccc1C", "Percent Effect": -6.226}
{"compound": "COCc1csc(NC(=O)NCc2ccc(C)s2)n1", "Percent Effect": 0.0103}
{"compound": "CSc1ccc(CNC(c2ccccc2)c2nccn2C)cc1", "note": "(stereo not drawn)", "Percent Effect": -1.677}
{"compound": "Clc1ccc(C2(NCc3noc(C4CC4)n3)CCOCC2)cc1", "Percent Effect": -0.4021}
{"compound": "CCC(=O)N1CCN(C)C(=O)C(Cc2ccccc2-c2cccs2)C1", "note": "(stereo not drawn)", "Percent Effect": 157.1}
{"compound": "Cc1nc(CCN)cc(N2CCC(O)(c3ccc(Cl)cc3)CC2)n1", "Percent Effect": -10.13}
{"compound": "O=c1[nH]c(-c2ccc(Cl)cc2)nc2c1CCNC2", "Percent Effect": -17.05}
{"compound": "COCC1CN(C(=O)c2cccn2C)Cc2c1cnn2CC1CC1.O=C(O)C(F)(F)F", "note": "(stereo not drawn)", "Percent Effect": 4.422}
{"compound": "CCn1nc2c(cc1=O)CN(Cc1nc(CCOC)no1)CC2", "Percent Effect": -7.437}
{"compound": "O=C(NCC1CC1)C1CN(C(=O)c2cccc(Cl)c2)CC12CCOCC2", "note": "(stereo not drawn)", "Percent Effect": -0.2514}
{"compound": "C[C@@H]1CN(C(=O)c2ccc(C#N)nc2)CC[C@@]1(O)C1CCOCC1", "Percent Effect": -17.54}
{"compound": "Cc1noc(C2(NC(=O)c3cccnc3O)CCCCC2)n1", "Percent Effect": 14.46}
{"compound": "CCC(CO)N(Cc1cccc(O)c1)Cc1ccccc1C", "note": "(stereo not drawn)", "Percent Effect": -1.955}
{"compound": "COc1cccc(C(CO)NC(=O)NC(C)C)c1", "note": "(stereo not drawn)", "Percent Effect": -12.05}
{"compound": "CS(=O)(=O)c1ccc(OCCNCc2cccc(F)c2)cc1", "Percent Effect": -4.841}
